# Laboratory results taken from PubChem BioAssay AID588332 (National Center for Advancing Translational Sciences (NCATS), 2011).
# Unmarked numbers belong to inactive results. Calls come from the whole dose curve; as a rule, active = well fitted curve in the direction sought with a large enough effect; inactive = no such curve, though single readings can be large or run the other way.
# Target: ATP-dependent 6-phosphofructokinase (Geobacillus stearothermophilus) (UniProt P00512)
# Assay: Confirmatory Assay to Find Inhibitors of T. brucei phosphofructokinase: Counter Screen against Bacillus PFK
# Conditions: B. stearothermophilus PFK, ADP-Glo luminescence, 45 min; series mostly up to 57.5 µM; inhibition: at the top concentration
# Source text: Various species of the protozoan family Trypanosomatidae are responsible for a range of serious human diseases in tropical and subtropical areas of the world. […] Many of the disorders caused by trypanosomatids are fatal if left untreated, but most currently used drugs are inefficient and toxic. […] Oxidative metabolism involving the mitochondrial tricarboxylic acid cycle and oxidative phosphorylation are repressed in these parasites, and recent RNA interference (RNAi) experiments have shown that even partial depletion of certain individual glycolytic enzymes can lead to the death of cultured parasites. One such glycolytic enzyme, phosphofructokinase (PFK), catalyzes the formation of fructose-1,6-bisphosphate (F1,6BP) and ADP from fructose-6-phosphate (F6P) and ATP, and in many metabolic circumstances makes an important contribution to the control of flux through the glycolytic pathway. As a specific glycolytic target, PFK is particularly attractive as it catalyzes the first irreversible step in glycolysis, and structural and kinetic studies have shown very substantial and essential differences from corresponding host enzymes, allowing for the discovery of parasite-selective inhibitors. A luminescent biochemical assay was performed that used luciferase-based nucleotide detection (ADP-Glo, Promega) to examine the effect of identified actives against a bacterial isoform of PFK, namely Bacillus stearothermophilus, for target specificity. The assay is identical in concept to the T. brucei PFK qHTS assay, but instead uses the B. stearothermophilus isoform of PFK (Sigma, St. Louis, MO) and ATP/F6P at bacterial isoform-specific Km concentrations. NIH Chemical Genomics Center [NCGC] NIH Molecular Libraries Probe Centers Network [MLPCN] MLPCN Grant: MH092153-01 Assay Submitter (PI): Malcom Walkinshaw, University of Edinburgh
# Substrate buffer was dispensed into white, solid 1536-well plates at 3 uL/well in 0.1M triethanolamine (TEA) buffer, pH 8.0, containing final concentrations of 5 mM MgCl2, 0.01% Tween20, 0.6 mM fructose-6-phosphate (F6P) and 0.1 mM ATP. Then, 23 nl of compounds or DMSO were delivered to each well using a pin tool. One uL of B. stearothermophilus PFK (0.1 M TEA, 0.01% Tween20, 0.1% bovine serum albumin (BSA) and 10 nM PFK, final concentrations) was then dispensed, and plates were incubated at room temperature for 45 min. The luminescent detection reagent, ADP-Glo (Promega), was then added in two steps: the first reagent, ADP-Glo (which converts remaining uncatalyzed ATP), was added at 2.5 uL/well and incubated for ten minutes at room temperature, and the second component, Kinase Detection reagent (which converts ADP to ATP as a substrate for luciferase-based luminescence), was added immediately after at 5uL/well, followed by one final ten minute room temperature incubation. The plates were measured on a ViewLux plate reader for luminescent signal using a clear filter with a one second exposure. The %Activity was determined from the corrected luminescence values. 1x (1.25nM) and 0x PFK enzyme controls (untreated) were included to normalize %Activity of identified inhibitors; 0x enzyme values corresponded to 100%Activity (full inhibition), while 1x PFK enzyme values were used to normalize 0% Activity (no inhibition).
row,SMILES,inhibition [%]
1,Cc1cc(NS(=O)(=O)CCNC(=O)Cc2ccc(Cl)c(Cl)c2)no1,6.94
2,Cc1cc(NS(=O)(=O)c2ccc(NC(=O)c3ccc(Cl)c(Cl)c3)cc2)no1,4.5
3,Cc1cc(N(C)S(=O)(=O)c2ccc(NC(=O)Cc3ccc(Cl)c(Cl)c3)cc2)no1,7.13
4,Cc1cc(NS(=O)(=O)c2cccc(NC(=O)Cc3ccc(Cl)c(Cl)c3)c2)no1,6.88
5,O=C(Cc1ccc(Cl)c(Cl)c1)Nc1ccc(S(=O)(=O)Nc2cncnc2)cc1,8.9
6,O=C(Cc1ccc(Cl)c(Cl)c1)Nc1ccc(S(=O)(=O)Nc2cccc(O)c2)cc1,5.79
7,Cc1cc(NC(=O)c2ccc(NC(=O)Cc3ccc(Cl)c(Cl)c3)cc2)no1,9.14
8,COc1ccc(CC(=O)Nc2ccc(S(=O)(=O)Nc3cc(C)on3)cc2)cc1C,5.25
9,Cc1cc(NS(=O)(=O)c2ccc(NC(=O)Cc3ccc(Cl)c(Cl)c3)cc2)n(C)n1,9.44
10,Cc1cc(NS(=O)(=O)c2ccc(N(C)C(=O)Cc3ccc(Cl)c(Cl)c3)cc2)no1,2.87
11,Cc1cc(NS(=O)(=O)c2ccc(NC(=O)Cc3ccccc3)cc2)no1,1.27
12,O=C(Cc1ccc(Cl)c(Cl)c1)Nc1ccc(S(=O)(=O)Nc2cccc(C(=O)O)c2)cc1,11.7
13,Cc1cc(NS(=O)(=O)c2ccc(NC(=O)Cc3ccc(Cl)c(Cl)c3)cc2)no1,-2.25
14,Cc1cc(NS(=O)(=O)c2ccc(NC(=O)Cc3ccc(C)c(F)c3)cc2)no1,7.42
15,Cc1cc(NS(=O)(=O)c2ccc(NC(=O)Cc3cccc(Cl)c3)cc2)no1,5.01
16,Cc1cc(NS(=O)(=O)c2ccc(NC(=O)Cc3ccc(Cl)cc3Cl)cc2)no1,7.84
17,Cc1cc(N[S+](=O)([O-])c2ccc(NC(=O)Cc3ccc(Cl)nc3)cc2)no1,7.09
18,Cc1cc(NS(=O)(=O)C2CCN(C(=O)Cc3ccc(Cl)c(Cl)c3)CC2)no1,5.05
19,Cc1cc(NS(=O)(=O)c2ccc(NC(=O)Cc3ccc(C)c(C)c3)cc2)no1,1.26
20,COc1ccc(CC(=O)Nc2ccc(S(=O)(=O)Nc3cc(C)on3)cc2)cc1OC,8.18

row,SMILES,inhibition [%]
1,Cc1cc(NS(=O)(=O)Cc2ccc(NC(=O)Cc3ccc(Cl)c(Cl)c3)cc2)no1,12.5
2,CN(C)c1cccc(NS(=O)(=O)c2ccc(NC(=O)Cc3ccc(Cl)c(Cl)c3)cc2)c1,10
3,Cc1cc(NS(=O)(=O)c2ccc(NC(=O)Cc3ccc(Cl)c(C(F)(F)F)c3)cc2)no1,6.45
4,Cc1cc(NS(=O)(=O)c2ccc(NC(=O)CCc3ccc(Cl)c(Cl)c3)cc2)no1,7.06
5,Cc1cc(NS(=O)(=O)c2ccc(C(=O)NCc3ccc(Cl)c(Cl)c3)cc2)no1,12.6
6,O=C(Cc1ccc(Cl)c(Cl)c1)Nc1ccc(S(=O)(=O)Nc2ccccc2)cc1,9.48
7,Cc1cc(NS(=O)(=O)c2ccc(NC(=O)Cc3ccc4ccccc4c3)cc2)no1,5.31
8,CCOC(=O)c1cccc(NS(=O)(=O)c2ccc(NC(=O)Cc3ccc(Cl)c(Cl)c3)cc2)c1,11.7
9,O=C(Cc1ccc(Cl)c(Cl)c1)Nc1ccc(S(=O)(=O)O)cc1,13.4
10,Cc1cc(N[S+](=O)([O-])c2ccc3cc(NC(=O)Cc4ccc(Cl)c(Cl)c4)ccc3c2)no1,1.3
11,Cc1cc(NS(=O)(=O)c2ccc(NC(=O)Cc3ccc(Cl)c(F)c3)cc2)no1,7.83
12,O=C(Cc1ccc(Cl)c(Cl)c1)Nc1ccc(S(=O)(=O)Nc2ccn[nH]2)cc1,12.7
13,Cc1cc(NC(=O)c2csc(NC(=O)Cc3ccc(Cl)c(Cl)c3)n2)no1,10.4
14,O=C(Cc1ccc(Cl)c(Cl)c1)Nc1ccc(S(=O)(=O)Nc2ccc(C(=O)O)cc2)cc1,3.89
15,O=C(Cc1ccc(Cl)c(Cl)c1)Nc1ccc(S(=O)(=O)Nc2ccon2)cc1,7.77
16,Cc1cc(NS(=O)(=O)c2ccc(NC(=O)C(C)(C)c3ccc(Cl)c(Cl)c3)cc2)no1,8.27
17,Cc1cc(NS(=O)(=O)c2ccc(NC(=O)Cc3ccc(Cl)cc3)cc2)no1,7.74
18,Cc1cc(NS(=O)(=O)c2ccc(NCCc3ccc(Cl)c(Cl)c3)cc2)no1,6.15
19,Cc1cc(NS(=O)(=O)c2ccc(NC(=O)Cc3ccc(Cl)c(Cl)c3)cc2)on1,11.4
20,Cc1cc(NS(=O)(=O)c2ccc(NS(=O)(=O)Cc3ccc(Cl)c(Cl)c3)cc2)no1,10.1
